Reference: the supplement of paper PMC10849652
The full data set covers some 8,800 targets. This sample favours those with a hit. About 0.5% of all pairs of compound and target were hits. Values without a mark were called inactive.

How the values were obtained:
Test in all cases: log2 fold change, soluble protein after heating vs DMSO (PISA); higher = thermal stabilisation; K562 lysate, 10 uM; active = over 0.2 and 3.5 SD of the protein, either way, in both replicates (recomputed)
nilotinib = compound: Cc1cn(-c2cc(NC(=O)c3ccc(C)c(Nc4nccc(-c5cccnc5)n4)c3)cc(C(F)(F)F)c2)cn1 [nilotinib]
Procedure, shortened: (§1)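 Values give the log-two fold change in thermal stability against solvent controls, from duplicates. Crude K562 extract at 1 mg/mL protein, made by dounce homogenisation in PBS pH 7.4 with 1 mM MgCl2, was treated with 10 μM compound for 30 min. After 3 min heating across 48°C-58°C, aliquots were pooled, adjusted to 0.5% NP-40 at 4°C and centrifuged at 21,000xg for 90 min. The supernatant was measured by TMTpro 16plex LC-MS/MS with channel sums equalised.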

[1] = compound: Cc1nc(Nc2n[nH]c3c2CN(C(=O)N[C@H](CN(C)C)c2ccccc2)C3(C)C)c2sccc2n1
Procedure, shortened: as §1

dasatinib = compound: Cc1nc(Nc2ncc(C(=O)Nc3c(C)cccc3Cl)s2)cc(N2CCN(CCO)CC2)n1 [dasatinib]
Procedure, shortened: as §1

[2] = compound: Cc1ncc(-c2ccnc(Nc3ccc(S(C)(=O)=O)cc3)n2)n1C(C)C
Procedure, shortened: as §1

[3] = compound: Cn1cc(-c2ccc3c(c2)CCN3C(=O)Cc2cccc(C(F)(F)F)c2)c2c(N)ncnc21
Procedure, shortened: as §1

quisinostat = compound: Cn1cc(CNCC2CCN(c3ncc(C(=O)NO)cn3)CC2)c2ccccc21 [quisinostat]
Procedure, shortened: as §1

tipifarnib = compound: Cn1cncc1[C@@](N)(c1ccc(Cl)cc1)c1ccc2c(c1)c(-c1cccc(Cl)c1)cc(=O)n2C [tipifarnib]
Procedure, shortened: as §1

[4] = compound: NC(=O)Nc1cc(-c2cccc(F)c2)sc1C(=O)N[C@H]1CCCNC1
Procedure, shortened: as §1

[5] = compound: NC(=O)c1cnc(N[C@@H]2CCCC[C@@H]2N)nc1Nc1cccc(-n2nccn2)c1
Procedure, shortened: as §1

[6] = compound: NC1(c2ccc(-c3nc4ccn5c(=O)[nH]nc5c4cc3-c3ccccc3)cc2)CCC1
Procedure, shortened: as §1

Sequence of UniProt Q4G0N4 (Q4G0N4 whole entry, looked up): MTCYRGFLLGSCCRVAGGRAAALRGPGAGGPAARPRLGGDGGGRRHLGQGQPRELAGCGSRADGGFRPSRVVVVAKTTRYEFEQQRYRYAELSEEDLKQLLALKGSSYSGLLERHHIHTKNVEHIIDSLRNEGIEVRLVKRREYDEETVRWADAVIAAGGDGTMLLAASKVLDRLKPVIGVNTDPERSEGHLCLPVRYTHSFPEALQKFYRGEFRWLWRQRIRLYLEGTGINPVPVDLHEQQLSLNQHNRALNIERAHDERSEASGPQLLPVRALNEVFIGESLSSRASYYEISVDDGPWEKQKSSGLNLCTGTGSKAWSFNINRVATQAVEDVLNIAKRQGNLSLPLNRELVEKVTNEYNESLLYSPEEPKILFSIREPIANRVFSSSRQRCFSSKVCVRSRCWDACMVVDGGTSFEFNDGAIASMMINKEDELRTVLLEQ
Sequence of UniProt Q9H3P2 (Q9H3P2 whole entry, looked up): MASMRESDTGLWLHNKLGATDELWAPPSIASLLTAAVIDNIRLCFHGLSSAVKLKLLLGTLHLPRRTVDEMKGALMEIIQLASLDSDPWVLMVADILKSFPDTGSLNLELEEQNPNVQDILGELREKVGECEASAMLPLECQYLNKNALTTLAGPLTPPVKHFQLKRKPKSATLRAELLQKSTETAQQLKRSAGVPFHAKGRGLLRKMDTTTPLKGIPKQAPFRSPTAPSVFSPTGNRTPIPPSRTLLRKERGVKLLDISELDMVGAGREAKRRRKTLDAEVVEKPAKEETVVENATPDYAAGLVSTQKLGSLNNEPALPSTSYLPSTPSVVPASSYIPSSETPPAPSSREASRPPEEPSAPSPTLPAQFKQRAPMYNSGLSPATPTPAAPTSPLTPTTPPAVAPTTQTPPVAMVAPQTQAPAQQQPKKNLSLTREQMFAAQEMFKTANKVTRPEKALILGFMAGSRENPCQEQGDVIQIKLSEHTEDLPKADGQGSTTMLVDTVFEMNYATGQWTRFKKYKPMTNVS
Sequence of UniProt Q9H4L5 (Q9H4L5 whole entry, looked up): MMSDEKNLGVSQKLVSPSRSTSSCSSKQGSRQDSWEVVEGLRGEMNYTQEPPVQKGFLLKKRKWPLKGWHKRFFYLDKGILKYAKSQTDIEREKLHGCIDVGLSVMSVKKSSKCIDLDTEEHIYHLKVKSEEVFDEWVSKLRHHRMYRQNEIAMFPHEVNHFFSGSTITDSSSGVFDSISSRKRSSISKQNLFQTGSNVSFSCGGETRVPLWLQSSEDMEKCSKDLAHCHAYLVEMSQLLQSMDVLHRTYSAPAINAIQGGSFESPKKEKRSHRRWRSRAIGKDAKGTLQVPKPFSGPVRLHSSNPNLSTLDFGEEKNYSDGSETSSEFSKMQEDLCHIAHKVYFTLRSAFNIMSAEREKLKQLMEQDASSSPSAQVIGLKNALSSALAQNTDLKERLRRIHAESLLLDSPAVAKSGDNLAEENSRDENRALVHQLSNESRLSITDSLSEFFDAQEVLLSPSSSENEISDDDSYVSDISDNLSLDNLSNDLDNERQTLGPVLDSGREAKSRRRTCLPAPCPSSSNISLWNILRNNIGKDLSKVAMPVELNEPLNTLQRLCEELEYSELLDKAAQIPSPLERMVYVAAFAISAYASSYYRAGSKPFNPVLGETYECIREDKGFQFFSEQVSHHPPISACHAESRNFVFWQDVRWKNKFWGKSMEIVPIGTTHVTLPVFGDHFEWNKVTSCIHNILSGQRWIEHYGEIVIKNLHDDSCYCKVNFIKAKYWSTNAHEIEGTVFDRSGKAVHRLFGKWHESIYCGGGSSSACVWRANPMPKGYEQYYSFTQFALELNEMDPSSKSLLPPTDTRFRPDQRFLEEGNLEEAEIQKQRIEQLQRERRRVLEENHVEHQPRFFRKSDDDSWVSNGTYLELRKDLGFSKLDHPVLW
Sequence of UniProt Q96RE7 (Q96RE7 whole entry, looked up): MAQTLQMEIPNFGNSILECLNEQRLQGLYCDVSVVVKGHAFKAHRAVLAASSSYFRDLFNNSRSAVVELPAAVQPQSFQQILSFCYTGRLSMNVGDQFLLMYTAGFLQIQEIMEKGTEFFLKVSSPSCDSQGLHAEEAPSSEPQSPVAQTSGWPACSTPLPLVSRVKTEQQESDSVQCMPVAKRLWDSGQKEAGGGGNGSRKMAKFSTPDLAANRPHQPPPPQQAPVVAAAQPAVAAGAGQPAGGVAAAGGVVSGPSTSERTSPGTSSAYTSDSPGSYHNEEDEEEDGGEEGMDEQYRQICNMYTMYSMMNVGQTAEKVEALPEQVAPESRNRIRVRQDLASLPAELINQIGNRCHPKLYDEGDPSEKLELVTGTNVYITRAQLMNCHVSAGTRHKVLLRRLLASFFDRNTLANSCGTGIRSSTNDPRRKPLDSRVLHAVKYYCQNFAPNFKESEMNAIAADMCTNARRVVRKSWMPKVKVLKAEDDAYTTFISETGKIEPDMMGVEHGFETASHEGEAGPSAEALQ
Sequence of UniProt Q9Y5B6 (Q9Y5B6 whole entry, looked up): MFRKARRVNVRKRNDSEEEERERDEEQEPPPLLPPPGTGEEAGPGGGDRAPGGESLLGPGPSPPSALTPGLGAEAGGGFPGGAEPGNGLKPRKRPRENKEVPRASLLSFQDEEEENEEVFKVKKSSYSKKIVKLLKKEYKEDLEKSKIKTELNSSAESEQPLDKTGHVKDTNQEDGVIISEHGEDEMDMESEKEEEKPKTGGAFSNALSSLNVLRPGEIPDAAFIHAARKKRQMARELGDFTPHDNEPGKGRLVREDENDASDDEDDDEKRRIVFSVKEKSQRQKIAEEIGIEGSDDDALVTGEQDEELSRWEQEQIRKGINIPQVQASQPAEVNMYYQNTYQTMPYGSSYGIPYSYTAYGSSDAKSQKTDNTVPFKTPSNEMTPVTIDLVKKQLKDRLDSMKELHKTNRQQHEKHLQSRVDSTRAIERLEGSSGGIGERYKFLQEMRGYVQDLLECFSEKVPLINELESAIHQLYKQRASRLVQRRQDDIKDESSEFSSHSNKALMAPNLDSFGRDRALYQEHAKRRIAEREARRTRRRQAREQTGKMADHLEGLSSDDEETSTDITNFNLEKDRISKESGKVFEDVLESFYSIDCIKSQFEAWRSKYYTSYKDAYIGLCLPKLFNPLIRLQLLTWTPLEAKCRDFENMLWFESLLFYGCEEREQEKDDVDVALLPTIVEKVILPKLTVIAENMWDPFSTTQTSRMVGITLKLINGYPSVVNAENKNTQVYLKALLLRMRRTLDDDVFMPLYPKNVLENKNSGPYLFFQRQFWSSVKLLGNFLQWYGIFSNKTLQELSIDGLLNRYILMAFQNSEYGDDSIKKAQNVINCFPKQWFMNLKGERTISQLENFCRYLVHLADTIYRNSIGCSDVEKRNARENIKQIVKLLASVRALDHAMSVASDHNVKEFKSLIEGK
Sequence of UniProt Q5SRE5 (Q5SRE5 whole entry, looked up): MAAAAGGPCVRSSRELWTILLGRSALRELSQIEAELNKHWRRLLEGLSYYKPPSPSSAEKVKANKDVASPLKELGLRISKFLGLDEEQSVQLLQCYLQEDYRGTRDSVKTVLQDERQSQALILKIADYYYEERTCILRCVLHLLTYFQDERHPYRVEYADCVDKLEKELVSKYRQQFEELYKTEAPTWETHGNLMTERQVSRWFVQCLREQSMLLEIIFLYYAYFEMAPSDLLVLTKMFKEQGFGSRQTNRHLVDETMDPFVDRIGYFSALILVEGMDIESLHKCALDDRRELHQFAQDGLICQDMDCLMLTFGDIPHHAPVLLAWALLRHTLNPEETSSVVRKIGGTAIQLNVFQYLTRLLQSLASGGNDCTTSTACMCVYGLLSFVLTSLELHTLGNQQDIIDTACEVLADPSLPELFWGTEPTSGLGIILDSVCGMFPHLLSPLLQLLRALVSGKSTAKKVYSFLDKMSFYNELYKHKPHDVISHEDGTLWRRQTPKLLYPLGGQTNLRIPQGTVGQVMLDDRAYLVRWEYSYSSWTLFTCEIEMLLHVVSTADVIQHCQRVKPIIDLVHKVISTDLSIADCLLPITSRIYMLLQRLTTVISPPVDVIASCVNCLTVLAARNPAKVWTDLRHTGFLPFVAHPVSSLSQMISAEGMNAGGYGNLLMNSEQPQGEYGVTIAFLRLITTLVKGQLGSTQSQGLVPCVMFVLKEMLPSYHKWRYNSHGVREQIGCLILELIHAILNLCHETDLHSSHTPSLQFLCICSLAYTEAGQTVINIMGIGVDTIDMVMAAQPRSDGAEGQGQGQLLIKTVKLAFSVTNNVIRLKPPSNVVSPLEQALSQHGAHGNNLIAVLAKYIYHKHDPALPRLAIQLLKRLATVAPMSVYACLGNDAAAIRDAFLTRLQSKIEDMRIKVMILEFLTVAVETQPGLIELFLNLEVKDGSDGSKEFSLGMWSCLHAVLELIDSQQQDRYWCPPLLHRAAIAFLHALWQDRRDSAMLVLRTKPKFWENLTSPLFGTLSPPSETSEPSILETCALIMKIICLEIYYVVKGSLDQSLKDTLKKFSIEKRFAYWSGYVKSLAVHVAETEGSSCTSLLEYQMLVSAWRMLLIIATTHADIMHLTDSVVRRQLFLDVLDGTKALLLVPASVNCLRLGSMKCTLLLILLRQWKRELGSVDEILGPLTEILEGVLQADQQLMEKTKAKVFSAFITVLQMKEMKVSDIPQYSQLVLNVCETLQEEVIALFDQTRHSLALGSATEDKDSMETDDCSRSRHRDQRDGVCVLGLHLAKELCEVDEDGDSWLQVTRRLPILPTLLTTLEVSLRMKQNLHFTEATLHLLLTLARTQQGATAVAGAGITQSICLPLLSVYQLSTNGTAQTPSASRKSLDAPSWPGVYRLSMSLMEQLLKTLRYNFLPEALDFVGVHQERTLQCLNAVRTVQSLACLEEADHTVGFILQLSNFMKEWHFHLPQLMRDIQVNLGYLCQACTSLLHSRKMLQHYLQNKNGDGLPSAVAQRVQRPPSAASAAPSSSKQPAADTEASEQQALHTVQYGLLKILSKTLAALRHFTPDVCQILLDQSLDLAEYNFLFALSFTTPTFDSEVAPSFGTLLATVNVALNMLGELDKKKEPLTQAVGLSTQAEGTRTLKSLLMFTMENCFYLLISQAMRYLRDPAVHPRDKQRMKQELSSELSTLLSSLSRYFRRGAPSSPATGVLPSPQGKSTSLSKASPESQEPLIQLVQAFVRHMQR

Target | log2 fold change (nilotinib) | log2 fold change [1] | log2 fold change (dasatinib) | log2 fold change [2] | log2 fold change [3] | log2 fold change (quisinostat) | log2 fold change (tipifarnib) | log2 fold change [4] | log2 fold change [5] | log2 fold change [6]
NRIP1 (UniProt P48552) | 0.035 | -0.127 | 0.135 | 0.035 | 0 | -0.437 | -0.03 | 0.083 | 0.022 | -0.048
PAIP2 (UniProt Q9BPZ3) | 0.136 | 0.062 | -0.047 | -0.009 | -0.049 | 0.007 | -0.1 | -0.087 | -0.02 | -0.018
OLA1 (UniProt Q9NTK5) | 0.001 | -0.009 | -0.023 | 0.006 | 0.018 | -0.008 | 0.018 | 0.022 | -0.006 | 0.025
NAT1 (UniProt P18440) | -0.005 | -0.017 | -0.058 | -0.04 | 0.097 | -0.1 | -0.006 | 0.017 | -0.018 | -0.037
OCRL (UniProt Q01968) | -0.095 | 0.083 | -0.044 | -0.051 | 0.053 | -0.089 | 0.048 | -0.018 | -0.012 | 0.024
OSBPL3 isoform 2 (UniProt Q9H4L5) | 0.085 | -0.048 | -0.191 | -0.026 | 0.024 | -0.051 | -0.02 | 0.003 | 0.017 | -0.151
NTPCR (UniProt Q9BSD7) | 0.019 | -0.01 | -0.061 | 0.056 | 0.032 | -0.088 | 0.003 | 0.028 | 0.017 | -0.027
MTFP1 (UniProt Q9UDX5) | 0.044 | -0.021 | 0.069 | 0.043 | 0.008 | 0.133 | -0.014 | 0.02 | -0.103 | -0.004
OTUD7B (UniProt Q6GQQ9) | -0.017 | 0.017 | 0.005 | 0.03 | 0.027 | -0.252 | 0.05 | 0.142 | 0.026 | -0.095
MSI2 (UniProt Q96DH6) | -0.089 | 0.011 | 0.01 | 0.009 | 0.049 | 0.023 | -0.057 | 0.029 | 0.028 | -0.016
NCAPD3 (UniProt P42695) | 0.005 | -0.022 | -0.041 | 0.005 | 0.005 | -0.06 | 0.005 | 0.078 | -0.014 | -0.028
NCAPD2 (UniProt Q15021) | 0.006 | 0.01 | -0.037 | -0.001 | 0.031 | -0.064 | -0.019 | 0.044 | 0.003 | -0.009
NEK7 (UniProt Q8TDX7) | 0.003 | 0.016 | -0.03 | 0.045 | 0.168 | -0.018 | -0.006 | 0.033 | 0.018 | 0.01
NACC1 (UniProt Q96RE7) | -0.013 | 0.031 | -0.006 | -0.007 | 0.022 | -0.024 | -0.008 | -0.04 | 0.022 | 0.015
NGLY1 (UniProt Q96IV0) | -0.004 | 0.02 | -0.038 | 0.008 | 0.042 | -0.104 | -0.016 | 0.041 | -0.005 | -0.03
N6AMT1 (UniProt Q9Y5N5) | -0.009 | 0.1 | 0.002 | 0.018 | 0.013 | 0 | 0.06 | -0.013 | -0.027 | 0.037
NFKBIE (UniProt O00221) | -0.074 | 0.014 | -0.053 | 0.424 (active) | 0.002 | -0.004 | -0.112 | 0.025 | 0.061 | -0.024
NADK2 (UniProt Q4G0N4) | 0.022 | 0.002 | -0.016 | -0.008 | -0.022 | 0.017 | 0.008 | -0.032 | 0.029 | 0.03
MRPS18A isoform 2 (UniProt Q9NVS2) | 0.031 | -0.022 | -0.054 | -0.033 | 0.006 | -0.012 | -0.026 | 0.036 | 0.014 | -0.065
NBEAL2 (UniProt Q6ZNJ1) | 0.031 | -0.008 | -0.069 | 0.036 | 0.029 | -0.077 | -0.017 | 0.033 | 0.014 | 0.06
NELFA (UniProt Q9H3P2) | -0.018 | -0.01 | -0.064 | -0.02 | -0.009 | -0.007 | 0.024 | 0.03 | 0.048 | -0.014
PAXBP1 (UniProt Q9Y5B6) | -0.014 | 0.012 | -0.046 | 0.011 | 0.024 | -0.041 | -0.008 | 0.031 | 0.023 | -0.006
NUDT4 isoform 2 (UniProt Q9NZJ9) | -0.004 | 0.012 | 0.13 | -0.002 | 0.038 | -0.012 | -0.044 | 0.016 | -0.042 | 0.043
NUP210 (UniProt Q8TEM1) | -0.019 | -0.008 | -0.08 | 0.009 | 0.001 | 0.084 | -0.043 | -0.01 | 0.059 | -0.019
NUP188 (UniProt Q5SRE5) | 0.025 | -0.003 | -0.074 | -0.002 | 0.055 | -0.024 | -0.047 | 0.043 | 0.03 | 0.009
NEBL isoform 2 (UniProt O76041) | -0.022 | -0.001 | -0.029 | 0.015 | -0.072 | 0.012 | -0.021 | -0.017 | -0.027 | -0.007
NUSAP1 (UniProt Q9BXS6) | -0.001 | 0.004 | 0.045 | -0.009 | -0.047 | 0.038 | -0.016 | -0.024 | 0.002 | -0.055
NR3C1 isoform 3 (UniProt P04150) | -0.021 | -0.069 | -0.042 | 0.044 | -0.014 | -0.032 | -0.038 | 0.035 | 0.03 | -0.021
NFIC (UniProt P08651) | -0.058 | -0.162 | 0.014 | -0.114 | 0.022 | -0.072 | 0.014 | 0.029 | 0.098 | 0.016
